The text below walks through data of PubChem BioAssay (NCI).

Some test systems named below: DU-145 prostate; K-562 leukemia; MALME-3M melanoma; MDA-MB-231 breast; RXF 393 renal; SF-268 CNS; SF-295 CNS; SF-539 CNS; UACC-257 melanoma; M14 melanoma; HCT-15 colon; HT29 colon; SNB-75 CNS; SNB-19 CNS; U251 CNS; PC-3 prostate; SK-MEL-5 melanoma; UACC-62 melanoma; LOX IMVI melanoma; SK-MEL-28 melanoma.
Holding throughout (assay): NCI-60 one-dose screen, 48 h (100 = growth as untreated, 0 = no growth, -100 = all killed)
Common to all, as to conditions: 10 µM unless noted

Structures are written as SMILES. Compounds without any hit were thinned out: in the full panel of roughly 83,000, 20% have a hit.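 Activity criterion: percent growth below 10, measured after cells in 96-well plates were exposed to a single compound concentration for 48 hours.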 A number with no mark means an inactive call. The source made the active and inactive calls.

For the compound `CC1O[C@@H](OC2[C@H](OC(=O)/C=C/c3ccc(O)c(O)c3)C(COC3O[C@H](C)C(O)C(O)[C@@H]3O)O[C@@H](OCCc3ccc(O)c(O)c3)[C@H]2O)[C@@H](O)C(O)[C@H]1O` (stereo not given in full), the growth in the assay on DU-145 prostate is 106%; with K-562 leukemia, 105%; with MALME-3M melanoma, 88.1%; in the assay with MDA-MB-231 breast, 108%; in the assay with RXF 393 renal, 125%; in the assay on SF-268 CNS it was 103%. Besides, the growth in the assay with SF-295 CNS was 103%; in the assay on SF-539 CNS, 94.2%; with UACC-257 melanoma, 80.8%; with M14 melanoma, 97.1%; in the assay with HCT-15 colon it was 100%; with HT29 colon, 100%. The growth is 85.7% in the assay with SNB-75 CNS; 107% in the assay on SNB-19 CNS; 99.4% in the assay with U251 CNS; 99.9% in the assay on PC-3 prostate; 103% in the assay with SK-MEL-5 melanoma; 101% in the assay with UACC-62 melanoma. Moreover, the growth was 102% with LOX IMVI melanoma and 110% in the assay with SK-MEL-28 melanoma.

Consider `COc1cc(C2CC(c3cc(OC)c(OCCCOc4ccc(-n5c(/C=C/c6ccccc6)nc6ccccc6c5=O)cc4)c(OC)c3)=NO2)cc(OC)c1OC` (stereo not given), for which the growth in the assay with DU-145 prostate is 120%; with K-562 leukemia it was 78.7%; in the assay with MALME-3M melanoma, 143%; in the assay with MDA-MB-231 breast it was 110%; in the assay with RXF 393 renal, 116%; in the assay on SF-268 CNS, 107%. For the same compound, the growth with SF-295 CNS was 81%; in the assay on SF-539 CNS it was 108%; in the assay with UACC-257 melanoma, 106%; with M14 melanoma, 127%; in the assay with HCT-15 colon, 84.7%; in the assay on HT29 colon, 104%. Further, the growth with SNB-75 CNS is 86.9%; in the assay with SNB-19 CNS, 110%; in the assay with U251 CNS, 103%; in the assay with PC-3 prostate, 79.4%; with SK-MEL-5 melanoma, 95.6%; with UACC-62 melanoma, 82.6%. Moreover, the growth in the assay on LOX IMVI melanoma is 94.6%; in the assay on SK-MEL-28 melanoma, 104%.

For `Cc1cc(=O)[nH]c(N=Nc2c(O)[nH]c3ccccc23)n1`, the growth with DU-145 prostate was 117%; in the assay on K-562 leukemia it was 116%; with MALME-3M melanoma, 127%; with MDA-MB-231 breast, 97.2%; in the assay with RXF 393 renal, 117%; in the assay with SF-268 CNS, 105%. The growth in the assay on SF-295 CNS was 114%; in the assay with SF-539 CNS, 105%; in the assay on UACC-257 melanoma it was 112%; in the assay on M14 melanoma it was 100%; in the assay with HCT-15 colon it was 109%; with HT29 colon it was 106%. Moreover, the growth in the assay with SNB-75 CNS is 105%; in the assay on SNB-19 CNS, 103%; with U251 CNS, 103%; in the assay on PC-3 prostate, 97.9%; in the assay with SK-MEL-5 melanoma, 103%; in the assay with UACC-62 melanoma it was 106%. Further, the growth with LOX IMVI melanoma is 99.8%; in the assay with SK-MEL-28 melanoma, 111%.

For `Cc1cccc(-c2nc(N(C)c3ccc4ncsc4c3)c3ccccc3n2)n1`, the growth in the assay on DU-145 prostate was 94.1%; in the assay with K-562 leukemia, 21.6%; with MALME-3M melanoma, 79.5%; in the assay on MDA-MB-231 breast, 63.6%; in the assay with RXF 393 renal, 84.3%; with SF-268 CNS, 94.1%. The growth is 77% in the assay with SF-295 CNS; 92.1% in the assay on SF-539 CNS; 76.1% with UACC-257 melanoma; 54.1% with M14 melanoma; 51.5% in the assay with HCT-15 colon; 50.1% in the assay with HT29 colon. For the same compound, the growth is 94% in the assay on SNB-75 CNS; 77.1% with SNB-19 CNS; 82.2% in the assay with U251 CNS; 45.5% in the assay on PC-3 prostate; 22.4% in the assay on SK-MEL-5 melanoma; 50.4% with UACC-62 melanoma. Further, the growth is 77.5% in the assay with LOX IMVI melanoma and 72% in the assay with SK-MEL-28 melanoma.

Regarding `O=S(=O)(Nc1cccc(Cl)c1)c1ccc(-c2cnc(C3CC3)o2)cc1`, the growth in the assay on DU-145 prostate was 20.4%; with K-562 leukemia it was 9.52% (active); in the assay with MALME-3M melanoma it was 58.2%; in the assay on MDA-MB-231 breast, 23.3%; in the assay on RXF 393 renal it was 13.8%; in the assay on SF-268 CNS, 51%. In addition, the growth in the assay with SF-295 CNS was 15.5%; in the assay on SF-539 CNS, -0.0211% (active); in the assay with UACC-257 melanoma, 63.8%; in the assay on M14 melanoma it was 16.2%; with HCT-15 colon, 23.9%; with HT29 colon, 3.59% (active). Moreover, the growth was -25.8% (active) in the assay with SNB-75 CNS; 24.1% in the assay on SNB-19 CNS; 22.9% in the assay with U251 CNS; 26.3% with PC-3 prostate; 16.4% in the assay on SK-MEL-5 melanoma; 29.2% in the assay on UACC-62 melanoma. Besides, the growth with LOX IMVI melanoma was 35.4%; in the assay on SK-MEL-28 melanoma it was 68.4%.

For the compound `COC(=O)[C@H](CSC)N(C)C(=O)[C@@H]1CSSC[C@@H](NC(=O)c2nc3ccccc3cc2O)C(=O)NCC(=O)N1C`, the growth is 77.6% with DU-145 prostate; 48.8% with K-562 leukemia; 96.7% in the assay with MALME-3M melanoma; 81.3% with MDA-MB-231 breast; 101% with RXF 393 renal; 79.2% with SF-268 CNS. Moreover, the growth was 114% in the assay with SF-295 CNS; 87.2% with SF-539 CNS; 76.1% in the assay with UACC-257 melanoma; 46.2% in the assay with M14 melanoma; 99.1% in the assay on HCT-15 colon; 76.1% with HT29 colon. Also, the growth in the assay on SNB-75 CNS was 132%; in the assay on SNB-19 CNS it was 92.7%; with U251 CNS, 91.2%; with PC-3 prostate it was 72.7%; in the assay on SK-MEL-5 melanoma, 38%; in the assay on UACC-62 melanoma, 60%. In addition, the growth in the assay on LOX IMVI melanoma is 48.3%; with SK-MEL-28 melanoma it was 83.4%.

Consider `CN(C)CC1=NC2SC=C(c3ccccc3)C2C(=O)N1CC#N` (stereo not given), for which the growth with DU-145 prostate is 111%; in the assay with K-562 leukemia, 60%; in the assay on MALME-3M melanoma, 83.1%; in the assay on MDA-MB-231 breast it was 92%; in the assay with RXF 393 renal, 81.3%; in the assay with SF-268 CNS it was 109%. In addition, the growth is 99.2% with SF-295 CNS; 101% with SF-539 CNS; 108% with UACC-257 melanoma; 105% in the assay with M14 melanoma; 105% in the assay with HCT-15 colon; 101% with HT29 colon. For the same compound, the growth with SNB-75 CNS is 87.6%; with SNB-19 CNS, 108%; with U251 CNS it was 104%; with PC-3 prostate, 71.4%; in the assay on SK-MEL-5 melanoma, 107%; in the assay on UACC-62 melanoma, 87.3%. Further, the growth in the assay with LOX IMVI melanoma is 99.7%; with SK-MEL-28 melanoma, 119%.

As to `O=C(COc1ccc(/C=C2\Oc3ccccc3C2=O)cc1)Nc1nc2c(s1)CCCC2`, the growth was -79.7% (active) with DU-145 prostate; 20.9% in the assay on K-562 leukemia; 22.6% in the assay on MALME-3M melanoma; 22.2% with MDA-MB-231 breast; -5.41% (active) in the assay with RXF 393 renal; -9.96% (active) in the assay on SF-268 CNS. The growth in the assay with SF-295 CNS was 101%; with SF-539 CNS, -95.7% (active); in the assay on UACC-257 melanoma, 104%; with M14 melanoma, 98.3%; in the assay on HCT-15 colon it was 89.7%; in the assay on HT29 colon, 30.2%. Besides, the growth with SNB-75 CNS is -76.6% (active); in the assay on SNB-19 CNS, 83%; in the assay with U251 CNS it was -44.4% (active); with PC-3 prostate, 12.3%; in the assay with SK-MEL-5 melanoma, 103%; in the assay with UACC-62 melanoma it was 75.6%. In addition, the growth was -57.3% (active) in the assay with LOX IMVI melanoma and 117% in the assay on SK-MEL-28 melanoma.
